Screens as filed in PubChem.
CRFR2-BP antag – blocks CRF-induced signaling of the CRF-BP/CRF-R2 complex; AID 588475; HEK293 CRF-R2/CRF-BP, CRF-induced calcium fluorescence; actives 0.59% (n = 350,000); inhibition, % at 11.8 µM;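 active = inhibition of the ligand-induced calcium signal above about 50% at the single tested concentration, limit read from the data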
H9c2 protect – modulators protecting cardiomyocytes from myocardial damage; actives 0.63% (n = 360,000); AID 588492; H9c2 cardiomyocytes, H2O2 injury protection, ATPLite, 2 h; protection from H2O2 cell death, % at 20 µM;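 active = compounds giving at least 50% protection of heart cells from peroxide-induced death in the single-dose screen, raw or plate-pattern-corrected value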
FAS TE block – FAS thioesterase (human) inhibition; P49327; recombinant FAS-TE, OMFH fluorogenic substrate, fluorescence endpoint; inhibition, % at 15 µM; actives 0.67% (n = 360,000); AID 602261;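 active = compounds whose normalised, plate-corrected inhibition of enzyme fluorescence in the single-dose primary screen is 50% or more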
aDG glyco act – alpha-DG glycosylation activation. Pro5-aDG cells, alpha-DG glycosylation AlphaScreen (IIH6); 0% Pro5, 100% B10-LARGE cell signal. activation, % at 10 µM. AID 624168. actives 0.22% (n = 360,000);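 active = activation of at least 8% versus controls, or a plate z-score of at least 8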;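 also: Pro5 are CHO cells carrying HIG-tagged alpha-DG that lacks glycosylation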
PfG6PD inh – PfG6PD (Plasmodium falciparum) enzyme inhibition | inhibition, % at 20 µM | PfGluPho enzyme, NADPH resazurin-diaphorase fluorescence | actives 0.78% (n = 350,000);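 active = inhibition reaching at least a set limit at 20 µM in the primary screen, cut at about 59% in these data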
CRFR2-BP ag – agonists of human CRF-binding protein/CRF-R2 receptor complex. activation, % at 13.2 µM. HEK293 CRF-R2/CRF-BP, calcium dye fluorescence (FLIPR); percent of saturating CRF peptide response. actives 0.46% (n = 350,000);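 active = activation of at least 50%, plus an integration ratio under a set limit after plate pattern correction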
A number is an active result; - = inactive; . = no result given. Compounds with a hit are over-represented: about 3.2% of the library has one in this group of screens.

SMILES | CRFR2-BP antag | H9c2 protect | FAS TE block | aDG glyco act | PfG6PD inh | CRFR2-BP ag
N#CC(=Cc1ccc(-c2ccccc2)cc1)C(=O)c1ccccc1 | . | - | - | - | . | .
COc1ccc(-c2csc(-c3ccc(C(=O)O)cc3)n2)cc1 | - | - | - | - | - | -
O=C(Cn1ncc2c([nH]c3ccccc32)c1=O)NCC1CCN(Cc2ccccc2F)CC1 | 70.2 | - | - | - | - | -
FC(F)Oc1ccc(NC(=S)NCc2ccccc2)cc1 | - | - | - | - | - | -
CN(C)c1ccc(/C=C/C(=O)c2ccc3c(c2)OCO3)cc1 | - | - | - | - | - | 135
O=C(NC1(C(F)(F)F)C(=O)Nc2c1c(=O)[nH]c(=O)n2Cc1ccccc1)c1ccc(Cl)cc1 (stereo unspecified) | 62 | - | - | - | - | -
CNc1nc(-c2cccs2)cc(C(F)(F)F)c1C#N | - | - | - | - | - | -
COc1ccc(C(=O)NC(=S)NNC(=O)c2ccccc2O)cc1 | - | - | - | - | - | 58.7
CC1(C)CC(=O)C(=Cc2cn(-c3ccccc3)nc2-c2ccc(Cl)cc2)C(=O)C1 | - | - | - | - | - | 58
O=C(O)c1cc(-c2ccccc2)nc(-c2ccccc2)c1 | 54.2 | - | - | - | - | -
CCCC[C@@H]1C[C@H]1[C@@H](NC(=O)c1ccco1)c1ccc(C(=O)OC)cc1 | - | . | . | . | - | -
CS(=O)(=O)N1CCc2cc(S(=O)(=O)N3CCN(Cc4ccc5c(c4)OCO5)CC3)ccc21 | 57 | - | - | - | - | -
COc1cc(CNc2ccccc2SC)ccc1O | 55 | - | - | - | - | -
CC1CC(C)(C)NC(=S)N1CCC(=O)Nc1ccc2c(c1)OCCO2 (stereo unspecified) | - | 68.6 | - | - | - | -
C#CCOCCOCCOCCNc1nc(N2CCN(C(=O)[C@H](CCCCN)n3cc(CCCC)nn3)CC2)nc(N2CCN(C(=O)[C@H](Cc3ccc(O)cc3)n3cc(CCO)nn3)CC2)n1 | - | - | - | - | 76.2 | -
COc1cccc(N=C(N)N=C(N)N)c1 | - | - | - | - | - | -
CN(C)c1ccc(/C=C/C(=O)c2ccc(O)cc2)cc1 | - | - | - | - | - | 156
c1ccc(N2CCN(c3nc4ccccc4n4cnnc34)CC2)cc1 | - | - | - | - | - | -
Cc1cccc(CC(=O)NCCS(=O)(=O)N2CCN(c3ccccc3)CC2)c1 | - | - | - | - | - | -
COc1cc(Cn2nnc3ccccc32)cc(Br)c1O | - | - | - | - | - | -
CCC(C)c1ccc(NC(=S)Nc2ccc(OC)cc2)cc1 (stereo unspecified) | 133 | - | - | - | - | -
O=c1cc(-c2ccccc2)[nH]n1-c1ccc([N+](=O)[O-])cc1 | 51.0 | - | - | - | - | -
CCOc1ccc(NC(=O)CSc2ccc(-c3ccccn3)nn2)cc1 | - | - | - | - | - | -
O=C(Nc1ccccc1Cl)Oc1ccc(-c2ccccc2)cc1 | - | - | - | - | - | -
O=C(CN1c2cccc3cccc(c23)S1(=O)=O)Nc1ccccc1Br | - | - | - | - | - | -
SMILES | CRFR2-BP antag | H9c2 protect | FAS TE block | aDG glyco act | PfG6PD inh | CRFR2-BP ag
COC(=O)C1=C(NC(=O)c2cccc(OC)c2)CCS1 | 67.2 | - | - | - | - | -
CN(C)c1ccc(/C=C/c2ccncc2)cc1 | - | - | - | - | - | 173
O=C1CC(c2ccc(Cl)cc2)SC(N(c2ccccc2)c2ccccc2)=N1 (stereo unspecified) | 113.9 | - | - | - | - | -
CC1(c2nnc(Cc3ccccc3)o2)CC(c2ccccc2[N+](=O)[O-])=NO1 (stereo unspecified) | - | - | - | - | - | -
CCOC(=O)C(C(=O)NCc1ccc(C)cc1)c1ncc(C(F)(F)F)cc1Cl (stereo unspecified) | - | - | - | - | - | -
O=C(Nc1cnns1)Oc1ccccc1 | - | - | - | - | - | -
CCOc1ccc(NC(=O)CCN2C(=S)NC(C)(C)CC2C)cc1 (stereo unspecified) | - | - | - | - | - | -
Fc1cccc(Nc2nc3ccccc3n3cnnc23)c1 | - | - | - | - | - | -
O=C(COC(=O)c1ccncc1)Nc1cc(Cl)ccc1Cl | 51.7 | - | - | - | - | -
COc1cc(/C=C2\SC(=O)N(c3cccc(Cl)c3)C2=O)cc([N+](=O)[O-])c1O | 53.7 | - | - | - | - | -
COc1ccc2nc(Cl)cc(Cl)c2c1 | - | - | - | - | - | -
CC1(Cc2ccc3c(c2)OCO3)NC(=O)NC1=O (stereo unspecified) | 56.0 | - | - | - | - | -
NC(=O)C1CCN(C(=O)Nc2csc3ccccc23)CC1 | - | - | - | - | - | -
CC(=O)N/N=C/c1cc(C(C)C)cc(/C=N/NC(C)=O)c1O | - | - | - | - | - | 92
CCN(C[C@H]1N[C@@](Cc2ccccc2)(C(=O)OC)[C@H]2C(=O)N(C)C(=O)[C@@H]12)S(=O)(=O)c1ccc(OC)cc1 | - | 60.0 | - | - | - | -
Cc1ccc(C(=O)Nc2nnc(-c3ccco3)o2)cc1C | 51 | - | - | - | - | -
CC(C)(C)SCCNC(=O)/C=C/c1ccc([N+](=O)[O-])cc1 | - | - | - | - | - | -
NC(=O)c1cc[n+](CC2=C(C(=O)O)N3C(=O)[C@@H](NC(=O)C(c4ccccc4)S(=O)(=O)[O-])[C@H]3SC2)cc1 (stereo partly specified) | - | - | - | - | 71 | -
CN(C)c1ccc(/C=C/C(=O)c2cccnc2)cc1 | - | - | - | - | - | 120
O=C(Nc1ccccc1)Nc1cc(OCC(F)(F)F)cc(OCC(F)(F)F)c1 | 55.1 | - | 51.9 | - | - | -
CC(C)(C)c1ccc(-n2nc(C#N)c(Cl)cc2=O)cc1 | - | - | - | - | - | 51
Cc1c(Cl)cnc(NC(=O)COC(=O)c2cccs2)c1Cl | - | - | - | - | - | -
CCC(C)C(=O)Nc1nnc(SCC(=O)NC(C)(C)C)s1 (stereo unspecified) | 67 | - | - | - | - | -
COc1cc(C(=O)NCC(=O)N/N=C/c2ccc(-c3cccc([N+](=O)[O-])c3)o2)cc(OC)c1OC | - | 66 | - | - | - | -
CC(=O)c1ccc(C(=O)Nc2nnc(-c3ccc(Cl)cc3)o2)cc1 | - | 66 | - | - | - | -
CCOC(=O)CNC(=O)CSc1nc2nc(C)c(Br)cc2[nH]1 | - | 50.3 | - | - | - | -
